Mot1-301 SUMO = yeast Mot1-301 growth rescue at high temperature, primary screen, SUMOylation pathway inhibitor project, S. cerevisiae, ATP luminescence, 38.5C | S. cerevisiae Mot1-301 growth rescue; percent above DMSO median, 100 means doubled | growth rescue, % at 18.8 µM | actives 1% (n = 320,000);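 active means every valid replicate shows activation above 250% relative to neutral control wells; inactive means the rest, any valid replicate at or below 250%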
ALR inh = inhibitors of human ALR sulfhydryl oxidase, primary screen, biochemical, H2O2 detection, HRP-luminol luminescence, single point; FAD-linked sulfhydryl oxidase ALR (Homo sapiens), P55789; AID 485317, 2010; inhibition, % (concentration not given with the values); purified ALR, DTT oxidation; actives 3.8% (n = 290,000);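 active means mean replicate inhibition above about 79%, with every replicate also reaching it, limit read from the data; inconclusive means only one of the two criteria met; inactive means mean below limit and not every replicate reaching it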
Target sequence (P55789 whole entry, looked up): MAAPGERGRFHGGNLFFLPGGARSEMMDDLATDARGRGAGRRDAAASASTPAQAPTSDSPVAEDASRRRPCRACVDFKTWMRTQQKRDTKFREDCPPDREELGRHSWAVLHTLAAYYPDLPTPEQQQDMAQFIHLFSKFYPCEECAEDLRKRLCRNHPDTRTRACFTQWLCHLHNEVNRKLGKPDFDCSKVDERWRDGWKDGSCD
HIF activator = HIF pathway transcriptional activators, primary screen, cell-based, U2OS HRE-luciferase, luminescence; actives 0.32% (n = 300,000); AID 1910, 2009; U2OS HRE-luciferase reporter; normalized: DMSO 0%, desferrioxamine 100%; activation, % at 7.5 µM (by protocol);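 active means mean activation of at least 10% of the iron chelator positive control signal, with at least half of replicates also reaching 10%; inconclusive means mean and replicate majority disagree about reaching 10%; inactive means mean and most replicates under 10%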
AI-2 QS mod = Vibrio harveyi AI-2 quorum sensing modulators, primary screen, JMH597 strain, luminescence/OD600 ratio. AID 2094, 2009. Vibrio harveyi JMH597 AI-2 luminescence/OD600 ratio, 9 h; hits give low values; strain lacks LuxN and CqsS sensors; 0 = neutral-control median. actives 0.4% (n = 300,000). activity change, % at 7.5 µM; in the data active means activity change below about -75%, passing the limit was not always enough; inconclusive means no clear call, values can overlap the other calls;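 further: luminescence divided by OD600 gain over 9 h not by final OD600 alone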
Numbers stand for hits; 0 = inactive; ? = inconclusive; - = not tested or not shown. Compounds with a hit are over-represented: about 4.8% of the library has one in this group of screens.

SMILES	Mot1-301 SUMO	ALR inh	HIF activator	AI-2 QS mod
Cc1nn2c(=S)[nH]nc2[nH]c1=O	0	95	0	0
CCN(C(=O)COC(=O)CNC(=O)c1ccc(C)cc1)c1c(N)n(Cc2ccccc2)c(=O)[nH]c1=O	0	0	-	-
Cc1cccc(S(=O)(=O)Nc2nc3ccccc3nc2Nc2cccc(C(=O)O)c2)c1	0	98	0	0
Cc1ccc(-c2csc(N)n2)s1	0	99	0	0
Cc1cc(Sc2nnc(/N=C/N(C)C)s2)c2ccccc2n1	0	98	-	0
Cc1ccc(NN2C(=O)C=C(c3ccc(Cl)cc3)C2=O)cc1	572	0	0	0
Cc1cc(=O)[nH]c(SCC(=O)Nc2ccc(N3CCCCC3)cc2)n1	0	92.3	-	-
COc1ccc(S(=O)(=O)N2CCN(C(=O)N3CCOCC3)C2C)cc1 (stereo unspecified)	0	0	0	0
CCOC(=O)N1CCN(C(=O)CCCn2c(=S)[nH]c3ccsc3c2=O)CC1	0	95.4	0	-
O=C(Nc1cc2nn(-c3ccccc3)nc2cc1Cl)c1ccco1	0	-	0	0
CCc1c(C2(O)CCCCC2)[nH]c2ccc(C(F)(F)F)cc12	0	0	0	0
CC(=O)C[C@H](O)CC(=O)[C@H]1OC(=O)CCCCCCCc2ccccc21	0	0	-	-
COc1cc(C(=O)OCCCN2CCOCC2)ccc1O	0	98.7	0	0
CC(C(=O)NC(=O)NC1CCCCC1)N1CCN(c2ccc(O)cc2)CC1 (stereo unspecified)	0	99.2	-	-
O=C(CSc1nnc(-c2ccco2)n1Cc1ccccc1)c1ccccc1	0	0	0	0
O=C(NCC(c1cccnc1)N1CCN(c2ccc(F)cc2)CC1)c1ccc(F)cc1 (stereo unspecified)	-	98	0	0
Cn1cccc1C(=O)Nc1ccc(N2CCOCC2)cc1	0	97	-	-
COc1cc(C2N=C(c3ccccc3)NO2)cc(Br)c1O (stereo unspecified)	0	98	0	0
CCOc1ccc(NC(=O)c2ccc(NS(=O)(=O)c3cccs3)cc2)cc1	0	0	0	-
O=[N+]([O-])c1cc(S(=O)(=O)O)cc([N+](=O)[O-])c1NN(c1ccccc1)c1ccccc1	0	99	0	0
C#CCOC(=O)c1ccccc1C(=O)n1nnc2ccccc21	0	97	0	0
COc1ccc(CNc2nc3ccccc3n2C(C)C)c(O)c1	0	99	0	0
CN(C)C(CNC(=O)c1cccc(C(F)(F)F)c1)c1ccco1 (stereo unspecified)	0	-	0	0
CC1CCN(S(=O)(=O)c2ccc3c4c2CC(=O)N4CC(C)S3)CC1 (stereo unspecified)	0	0	187	0
CCCCc1c(O)nc(SCC(=O)Nc2ccc(C)cc2)n(-c2ccc(OC)cc2)c1=O	0	99	0	0
SMILES	Mot1-301 SUMO	ALR inh	HIF activator	AI-2 QS mod
O=C(O)/C=C/C(=O)Nc1ccccc1C(=O)OCC(=O)c1ccc2c(c1)OCCO2	-	87.9	-	0
O=C(N/N=C/c1ccccn1)c1ccc(N/N=C/c2ccccn2)cc1	0	99.2	0	0
CN1C(=O)/C(=C/c2ccc(C(=O)Nc3ccc(O)cc3C(=O)O)cc2)SC1=S	0	97	0	0
CCOC(=O)c1sc(NC(=O)CSc2nc(C)cc(C)n2)c(C#N)c1C	0	0	0	0
COc1ccc(Cn2ccnc2)cc1[N+](=O)[O-]	0	0	0	0
O=C(N/N=C/c1ccc(O)cc1)c1cc(C23CC4CC(CC(C4)C2)C3)[nH]n1	0	90.8	0	0
CN(Cc1ccccc1)C(=O)C1CCN(S(=O)(=O)c2ccc(-n3cnnn3)cc2)CC1	0	-	0	0
CCCN(c1ccccc1C(=O)O)S(=O)(=O)c1ccc2c(c1)n(C)c(=O)n2C	0	0	0	0
COc1ccc(OC)c(/C=C(\C)C(=O)c2c(C)cc(C)[nH]c2=O)c1	0	0	0	0
COc1ccc(N2CCN(C(=O)C3(C)CC3(Cl)Cl)CC2)cc1 (stereo unspecified)	0	99.2	0	0
Cc1ccc(O)c(NC(=S)NC(=O)c2ccccc2Cl)c1	0	97	0	0
Nc1nn(-c2ccccc2)c(N)c1N=Nc1ccc2c(c1)OCO2	0	95	0	0
O=C(O)CC(=O)Nc1cc(Cl)ccc1O	0	0	0	0
O=C(Nc1ccc(O)cc1)c1ccc2c(c1)C(=O)N(N1C(=O)c3ccccc3C1=O)C2=O	0	91.5	0	0
Cc1[nH]c2ccccc2c1SCC(=O)N1CCN(c2ccccc2)CC1	0	91	0	0
Cc1ccc(NC2c3ccccc3C(=O)N2CCN2CCOCC2)cc1 (stereo unspecified)	0	98	0	0
Cc1cccc(NS(=O)(=O)c2ccc(C(=O)N3CC(C)OC(C)C3)cc2)c1C (stereo unspecified)	0	0	0	0
Cc1ccc(C(=O)NCC(=O)N/N=C/c2sccc2C)cc1[N+](=O)[O-]	-	-	0	0
CCS(=O)(=O)c1nc(S(=O)(=O)c2ccc(Cl)cc2)c(N2CCN(CCO)CC2)s1	0	0	0	0
Cc1nc2ccc(-c3nc4ccc(N)cc4[nH]3)cc2[nH]1	0	100	0	0
COc1ccc(C2C(C#N)=C(N)Oc3cc(N)ccc32)cc1 (stereo unspecified)	0	95.3	0	0
Cn1c(N)c(S(=O)(=O)N2CCN(c3ccccc3F)CC2)c(=O)n(C)c1=O	0	0	0	0
Cc1coc2cc3oc(=O)c(Cc4ccccc4)c(C)c3cc12	0	0	0	0
Cc1ccnc(NC(=O)c2cccs2)c1	0	0	0	0
O=C1c2cc(O)c(O)cc2S(=O)(=O)C1c1ccccc1 (stereo unspecified)	0	99.0	0	0
SMILES	Mot1-301 SUMO	ALR inh	HIF activator	AI-2 QS mod
N#CCCn1nc(-c2ccccc2)c2ccccc2c1=O	0	0	0	0
CCN(CCCNC(=O)CCc1nc(-c2ccc(OC)cc2)no1)c1cccc(C)c1	0	86.7	143.3	0
O=C(OCC(=O)N1CCCc2ccccc21)c1c(F)cccc1F	0	-	0	0
CCN(c1ccc(NS(=O)(=O)c2cc(Cl)ccc2Cl)cc1)C(C)C	0	?	0	0
Cc1cc(OCCCCOc2ccc(S(N)(=O)=O)c(C)c2)ccc1S(N)(=O)=O	0	0	0	0
CCN(CC)c1ccc([C@H]2[C@@H]3CCCC[C@]3(O)CCN2CC(=O)NCc2ccco2)cc1	0	99	0	0
Cc1ccc(S(=O)(=O)N[C@@H](C)C(=O)OCC(=O)N2c3ccccc3NC(=O)C2(C)C)cc1	0	-	-	-
COCCNC(=O)CN(Cc1ccc(F)cc1)C(=O)CCC(=O)Nc1nccs1	0	0	0	0
CCN(CC)c1ccc(NC(=O)CSc2nc(C)cc(=O)[nH]2)cc1	0	98.8	0	0
CCCOc1ccc(CCC(=O)N/N=C/c2ccc([N+](=O)[O-])o2)cc1	0	-	0	-224.5
O=C(Nc1cc(Br)c(O)c(Br)c1)c1cccc(NC(=O)c2ccco2)c1	0	98.4	0	0
CCCCOP(=O)(c1ccc(N(C)C)cc1)C(O)c1ccc(C(C)C)cc1 (stereo unspecified)	0	0	0	0
